This assay relates to Plasmodium falciparum NF54 stage V gametocytes. The experiment in a line: viability index relative to DMSO control (fraction); higher = less gametocyte killing. To be noted: 2.5 µM, incubation time: 72 h. An outline of the steps: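 Compound at 2.5 µM was incubated for 72 hr at 37°C under low oxygen with P. falciparum NF54 stage V gametocytes (0.75% gametocytemia, 1.25% hematocrit, 10 µl, serum-free screening medium) in 1,536-well plates. Staining used 3 µl of 2.5 µM MitoTracker Red CMXRos plus 0.13% saponin for one to two hours, and red particles of 20–70 µm2 were counted in one imaged field per well. Each viability index is that count relative to the plate mean of solvent-only wells.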

Where [1] appears, read: library set: Broad Institute DOS.
The mark [2] stands for this setting: library set: Broad Institute Blood Stage.

± gives the uncertainty stated by the source. Over roughly 9,900 compounds, “viability index relative to DMSO control” has its median near 1; the lowest 2% begin near 0.85. This is one part of a sample in which the lowest values are shown more often than they occur.

`Cc1ccc(-c2ccccc2[C@H]2[C@@H](C#N)N(c3ncc(-c4ccccc4)s3)[C@H]2CO)cc1` yielded a viability index under setting [1] of 0.985 ± 0.14. Still for that read-out and setting: the value for `O=C(C[C@@H]1CC[C@@H]2[C@H](COC[C@H](O)CN2Cc2ccc(C(F)(F)F)cc2)O1)N1CCc2ccccc2C1` was 1.078 ± 0.0039; that for `O=C(C[C@H]1CC[C@@H]2[C@H](COC[C@H](O)CN2Cc2ccc(C(F)(F)F)cc2)O1)N1CCc2ccccc2C1` was 0.846 ± 0.011; that for `O=C(C[C@H]1CC[C@H]2[C@@H](COC[C@@H](O)CN2Cc2ccc(C(F)(F)F)cc2)O1)N1CCc2ccccc2C1` was 0.968 ± 0.024. The same measure, in the same setting: the value for `Cc1noc(C)c1NC(=O)Nc1ccc2c(c1)C(=O)N(C)[C@H]1CC[C@H](CC(=O)Nc3ccc4c(c3)CCCC4)O[C@@H]1CO2` was 1.086 ± 0.0014. On the same count and under the same terms, under `COc1ccc([C@@H]2C/C=C\C[C@H](c3ccc(F)cc3)NC(=O)CCC(=O)N2)c(OC)c1` stands 1.015 ± 0.01. Under setting [1], `Cc1ccccc1-c1ccc2c(c1)O[C@@H](CN(C)C(=O)Nc1ccc(C(F)(F)F)cc1)[C@H](C)CN([C@@H](C)CO)S2(=O)=O` displayed a viability index of 1.09 ± 0.078. The same measure, in the same setting: the value for `C/C=C/c1ccc2c(c1)O[C@H](CN(C)C(=O)Nc1ccc(OC)cc1)[C@H](C)CN([C@@H](C)CO)S2(=O)=O` was 0.988 ± 0.013; that for `Cc1ccccc1-c1ccc2c(c1)O[C@H](CN(C)C(=O)Nc1ccc(C(F)(F)F)cc1)[C@H](C)CN([C@H](C)CO)S2(=O)=O` was 0.988 ± 0.082. Take `COc1ccc(C#Cc2ccc3c(c2)O[C@@H](CN(C)C(=O)Nc2cccc(OC)c2)[C@@H](C)CN([C@@H](C)CO)S3(=O)=O)cc1`: the viability index under setting [2] was found to be 0.612 ± 0.071. Compound `Cc1ccccc1-c1ccc2c(c1)O[C@@H](CN(C)C(=O)Nc1ccc(C(F)(F)F)cc1)[C@@H](C)CN([C@@H](C)CO)S2(=O)=O` had a viability index under setting [1] of 0.838 ± 0.12. On the same count and under the same terms, under `C/C=C/c1ccc2c(c1)O[C@H](CN(C)C(=O)Nc1ccc(OC)cc1)[C@H](C)CN([C@H](C)CO)S2(=O)=O` stands 1.056 ± 0.0059; under `C[C@H](CO)N1C[C@H](C)[C@@H](CN(C)Cc2cccc(C(=O)Nc3ccccc3N)c2)OCc2ccccc2-c2c(n(C)c3ccccc23)C1=O`, 0.887 ± 0.053.

In turn, `CO[C@H](CN(C)S(=O)(=O)c1ccc(C)cc1)[C@H](C)CN(C(=O)Nc1ccccc1F)[C@@H](C)CO` displayed a viability index under setting [1] of 0.986 ± 0.025. Same read-out and setting: under `CCC(=O)N1[C@H](CO)[C@H]2c3ccccc3N(S(=O)(=O)c3ccc(F)cc3)C[C@H]21` stands 0.958 ± 0.067; under `N#C[C@@H]1[C@@H](c2ccccc2C2=CCCCC2)[C@H](CO)N1S(=O)(=O)c1ccccc1`, 1.05 ± 0.1; under `N#C[C@H]1[C@H](c2ccccc2C2=CCCCC2)[C@H](CO)N1S(=O)(=O)c1ccccc1`, 1.14 ± 0.019.

On to `N#C[C@H]1[C@H](c2ccccc2C2=CCCCC2)[C@@H](CO)N1S(=O)(=O)c1ccccc1`, for which the viability index under setting [1] came out at 0.757 ± 0.1. On the same count and under the same terms, under `C[C@@H]1CCCCO[C@@H](CN(C)C(=O)C2CCCCC2)[C@@H](C)CN([C@@H](C)CO)C(=O)c2cc(NS(=O)(=O)c3ccccc3)ccc2O1` stands 1.08 ± 0.023; under `COc1ccc2c3c([C@H](CO)N(C[C@]33CN(C3)C(=O)CC3CC3)C(=O)C3CCCC3)n(C)c2c1`, 0.897 ± 0.036. Still for that read-out and setting: under `COc1ccc2c3c([C@@H](CO)N(C[C@]33CCN(CC4CCCC4)CC3)C(=O)C3CCC3)n(C)c2c1` stands 1.1 ± 0.042. The same measure, in the same setting: the value for `COc1ccc(NC(=O)N2CC[C@@]3(CC2)CN([C@H](CO)c2c3c3ccc(OC)cc3n2C)C(=O)C2CCC2)cc1` was 0.785 ± 0.057; that for `COc1ccc2c3c([C@@H](CO)N(C[C@]33CN(C3)C(=O)CC3CC3)C(=O)C3CCCC3)n(C)c2c1` was 0.932 ± 0.021. The compound `COc1ccc(NC(=O)N2CC[C@@]3(CC2)CN([C@@H](CO)c2c3c3ccc(OC)cc3n2C)C(=O)C2CCC2)cc1` displayed a viability index under setting [1] of 0.897 ± 0.041.

Consider `COc1ccc(NC(=O)N2C[C@@]3(C2)CN([C@H](CO)c2c3c3ccc(OC)cc3n2C)C(=O)C2CCC2)cc1`, for which, under setting [2], the viability index stood at 0.841 ± 0.05. As for `COc1cccc(CN2C[C@@]3(C2)CN([C@@H](CO)c2[nH]c4cc(OC)ccc4c32)C(=O)C2CC2)c1`, the viability index under setting [1] came out at 0.956 ± 0.11. Same read-out and setting: under `C[C@H]1CN([C@@H](C)CO)C(=O)c2cc(-c3cccc(C#N)c3)cnc2O[C@@H]1CN(C)C(=O)C1CCOCC1` stands 1.04 ± 0.025; under `CCCC#Cc1cnc2c(c1)C(=O)N([C@@H](C)CO)C[C@@H](C)[C@@H](CN(C)C(=O)Nc1cc(F)ccc1F)O2`, 1.02 ± 0.012. On the same count and under the same terms, under `C[C@H](CO)N1C[C@H](C)[C@H](CN(C)C(=O)NC2CCCCC2)Oc2ncc(-c3cccc(F)c3)cc2C1=O` stands 1.01 ± 0.084. Under setting [1], `CCCC#Cc1cnc2c(c1)C(=O)N([C@@H](C)CO)C[C@@H](C)[C@H](CN(C)C(=O)Nc1cc(F)ccc1F)O2` yielded a viability index of 1.05 ± 0.041. Same read-out and setting: the value for `C[C@@H]1CN([C@@H](C)CO)C(=O)c2cc(C#Cc3ccccc3)cnc2O[C@@H]1CN(C)C(=O)c1ccccc1` was 1.08 ± 0.028. The compound `C[C@H](CO)N1C[C@H](C)[C@H](CN(C)C(=O)C2CCCCC2)Oc2ncc(C#Cc3cccc(F)c3)cc2C1=O` showed a viability index under setting [2] of 0.62 ± 0.074. Under setting [1], `C[C@@H]1CN([C@H](C)CO)C(=O)c2cc(C#Cc3ccccc3)cnc2O[C@@H]1CN(C)C(=O)c1ccccc1` displayed a viability index of 0.966 ± 0.057. In turn, `C[C@H]1CN([C@@H](C)CO)C(=O)c2cc(C#Cc3cccc(F)c3)cnc2O[C@@H]1CN(C)C(=O)C1CCCCC1` came in with a viability index under setting [2] of 0.769 ± 0.073. Turning to `CCCC#Cc1cnc2c(c1)C(=O)N([C@H](C)CO)C[C@@H](C)[C@H](CN(C)C(=O)Nc1cc(F)ccc1F)O2`, the viability index under setting [1] is 0.822 ± 0.058.

For the origin of these results see the supplement of paper PMC4723716.
